Test results: PubChem BioAssay (NCI)
The panel holds about 83,000 compounds, 20% with a hit somewhere; the sample as a whole holds those more often.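 Treatment: one concentration, 48 hours, 96-well format. Scoring: percent growth, with anything below 10 considered active.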 The source made the active and inactive calls.

Tests used:
Assay in all cases: NCI-60 one-dose screen, 48 h (100 = growth as untreated, 0 = no growth, -100 = all killed)
Conditions in all cases: 10 µM unless noted
NCI-H23 lung = tested on: NCI-H23 lung
NCI-H226 lung = tested on: NCI-H226 lung
NCI-H322M lung = tested on: NCI-H322M lung
HOP-62 NSCLC = tested on: HOP-62 NSCLC
NCI-H460 lung = tested on: NCI-H460 lung
HOP-92 NSCLC = tested on: HOP-92 NSCLC
NCI-H522 lung = tested on: NCI-H522 lung
A549/ATCC NSCLC = tested on: A549/ATCC NSCLC
786-0 renal = tested on: 786-0 renal
COLO 205 colon = tested on: COLO 205 colon

Measured: growth

COc1cccc(/C=C2\COc3ccc(-c4ccccc4)cc3C2=O)c1
active: HOP-62 NSCLC -32.3% | NCI-H460 lung -22.3% | HOP-92 NSCLC -3.57% | 786-0 renal -45.4% | COLO 205 colon -23.4%
inactive: NCI-H23 lung 44.9% | NCI-H226 lung 65.7% | NCI-H322M lung 45.4% | NCI-H522 lung 25.2% | A549/ATCC NSCLC 37%

COc1ccc(/C=C/c2n[nH]c3ccc(N4CCOC4=O)cc23)cc1
active: NCI-H226 lung 6.06% | NCI-H322M lung 8.47% | HOP-62 NSCLC -1.37% | NCI-H460 lung 1.61% | HOP-92 NSCLC -8.15% | A549/ATCC NSCLC 1.87% | COLO 205 colon -17.4%
inactive: NCI-H23 lung 12.4% | NCI-H522 lung 51.3% | 786-0 renal 11.3%

COc1ccc2c(/C=C3/C(=O)NC(=S)NC3C)cc(=O)oc2c1 (configuration not stated)
inactive: NCI-H23 lung 98.9% | NCI-H226 lung 96.7% | NCI-H322M lung 93.1% | HOP-62 NSCLC 92.8% | NCI-H460 lung 105% | HOP-92 NSCLC 93% | NCI-H522 lung 82.3% | A549/ATCC NSCLC 88.9% | 786-0 renal 95.8% | COLO 205 colon 101%

O=c1nc2n(nc1/C=C/c1ccco1)CC(c1ccc(Cl)cc1)=NN2
inactive: NCI-H23 lung 93% | NCI-H226 lung 100% | NCI-H322M lung 84.2% | HOP-62 NSCLC 82.9% | NCI-H460 lung 108% | HOP-92 NSCLC 87.6% | NCI-H522 lung 79.4% | A549/ATCC NSCLC 104% | 786-0 renal 95.7% | COLO 205 colon 110%

c1ccc(-c2nnc(Nc3ccc4c(c3)OCCO4)o2)c(NCc2ccncc2)c1
active: NCI-H23 lung 2.75% | NCI-H226 lung -9.34% | NCI-H460 lung 4.52% | NCI-H522 lung -34.5% | COLO 205 colon -68.8%
inactive: NCI-H322M lung 40.4% | HOP-62 NSCLC 25.3% | HOP-92 NSCLC 77.7% | A549/ATCC NSCLC 22.6% | 786-0 renal 17.1%

c1ccc2c(-c3c4ccsc4cc4[nH]c5ccccc5c34)c[nH]c2c1
inactive: NCI-H23 lung 51.6% | NCI-H226 lung 67.9% | NCI-H322M lung 69.6% | HOP-62 NSCLC 39.7% | NCI-H460 lung 11.6% | HOP-92 NSCLC 63.1% | NCI-H522 lung 22.7% | A549/ATCC NSCLC 39.2% | 786-0 renal 27.9% | COLO 205 colon 58.4%

CC(C)Sc1nc(NN)c(C#N)c(-c2ccccc2)n1
inactive: NCI-H23 lung 100% | NCI-H226 lung 100% | NCI-H322M lung 91.1% | HOP-62 NSCLC 102% | NCI-H460 lung 98.6% | HOP-92 NSCLC 83.5% | NCI-H522 lung 94.7% | A549/ATCC NSCLC 102% | 786-0 renal 97.8% | COLO 205 colon 114%

O=C(OC(OC(=O)c1cc(Cl)cc(Cl)c1)c1cccc2ccccc12)c1ccccc1 (configuration not stated)
inactive: NCI-H23 lung 93.6% | NCI-H226 lung 98.7% | NCI-H322M lung 101% | HOP-62 NSCLC 99.5% | NCI-H460 lung 107% | HOP-92 NSCLC 101% | NCI-H522 lung 80.4% | A549/ATCC NSCLC 92.6% | 786-0 renal 101% | COLO 205 colon 112%

COC(=O)C1=C(C(=O)ONCCN(C)C)C2C=CC1(C(Cc1ccccc1)Nc1ccc(F)cc1)O2 (configuration not stated)
inactive: NCI-H23 lung 91.6% | NCI-H226 lung 108% | NCI-H322M lung 92.8% | HOP-62 NSCLC 101% | NCI-H460 lung 113% | HOP-92 NSCLC 89.7% | NCI-H522 lung 19.2% | A549/ATCC NSCLC 98.1% | 786-0 renal 106%
active: COLO 205 colon -14.7%

CC1NC(=S)NC(=O)/C1=C/c1cc(=O)oc2c1ccc1ccccc12 (configuration not stated)
inactive: NCI-H23 lung 93.8% | NCI-H226 lung 86.1% | NCI-H322M lung 101% | HOP-62 NSCLC 82.1% | NCI-H460 lung 102% | HOP-92 NSCLC 75.9% | NCI-H522 lung 73.8% | A549/ATCC NSCLC 81.3% | 786-0 renal 107% | COLO 205 colon 104%

O=C(O)CNC(=O)CN1C(=O)c2ccccc2C1=O
inactive: NCI-H23 lung 102% | NCI-H226 lung 89.1% | NCI-H322M lung 104% | HOP-62 NSCLC 88.3% | NCI-H460 lung 103% | HOP-92 NSCLC 97.4% | NCI-H522 lung 100% | A549/ATCC NSCLC 81.6% | 786-0 renal 98.4% | COLO 205 colon 104%

O=C1CCCCCCCCC(O)C(O)CCCC(c2cccs2)O1 (configuration not stated)
inactive: NCI-H23 lung 91% | NCI-H226 lung 99.5% | NCI-H322M lung 113% | HOP-62 NSCLC 87.6% | NCI-H460 lung 106% | HOP-92 NSCLC 82.7% | NCI-H522 lung 91.7% | A549/ATCC NSCLC 82.7% | 786-0 renal 98.8% | COLO 205 colon 108%

CCN(CC)CCCC(C)Nc1cc(-c2cccc(OC(F)(F)F)c2)nc2ccc(N3CCCC3)cc12 (configuration not stated)
inactive: NCI-H23 lung 57.9% | NCI-H226 lung 46.7% | NCI-H322M lung 17.7% | HOP-62 NSCLC 23.3% | A549/ATCC NSCLC 10.7%
active: NCI-H460 lung -4.02% | HOP-92 NSCLC -5.67% | NCI-H522 lung 2.05% | 786-0 renal -19.7% | COLO 205 colon -79%

COc1ccc(-c2cnc(N)nc2-c2ccc(OC)cc2O)cc1
inactive: NCI-H23 lung 92.5% | NCI-H226 lung 99.8% | NCI-H322M lung 90.4% | HOP-62 NSCLC 110% | NCI-H460 lung 89.8% | HOP-92 NSCLC 57.8% | NCI-H522 lung 79.6% | A549/ATCC NSCLC 93.1% | 786-0 renal 90% | COLO 205 colon 113%

Cn1c(COC(=O)N2CCCCC2)nc2c(N3CCOCC3)nc(-c3ccccc3)nc21
active: NCI-H23 lung -75.9% | NCI-H226 lung -60.8% | HOP-62 NSCLC -31.3% | NCI-H460 lung -55.9% | HOP-92 NSCLC -64.7% | NCI-H522 lung -53.2% | A549/ATCC NSCLC -39.7% | 786-0 renal -75.1% | COLO 205 colon -60.2%
inactive: NCI-H322M lung 37.4%

CCNC(=S)NNC(=O)c1cc2ccc1CCc1ccc(cc1)CC2
inactive: NCI-H23 lung 97.7% | NCI-H226 lung 106% | NCI-H322M lung 95.1% | HOP-62 NSCLC 101% | NCI-H460 lung 103% | HOP-92 NSCLC 97.2% | NCI-H522 lung 92.7% | A549/ATCC NSCLC 101% | 786-0 renal 106% | COLO 205 colon 107%

CSc1nnc2c(=O)n(C)c(=O)n(C)c2n1
inactive: NCI-H23 lung 108% | NCI-H226 lung 93.2% | NCI-H322M lung 88.9% | HOP-62 NSCLC 116% | NCI-H460 lung 114% | HOP-92 NSCLC 68.1% | NCI-H522 lung 103% | A549/ATCC NSCLC 104% | 786-0 renal 116% | COLO 205 colon 97.8%

COc1ccc(C(=O)/C=C/c2cn(Cc3ccc(Cl)cc3)c3ccccc23)cc1
inactive: NCI-H23 lung 87.5% | NCI-H226 lung 55.1% | NCI-H322M lung 79.5% | HOP-62 NSCLC 58.9% | NCI-H460 lung 11.8% | HOP-92 NSCLC 77.3% | NCI-H522 lung 26.5% | A549/ATCC NSCLC 57.2% | 786-0 renal 26.9% | COLO 205 colon 62.9%

Cc1c([N+](=O)[O-])cc(C(C)(C)C)cc1[N+](=O)[O-]
inactive: NCI-H23 lung 97.4% | NCI-H226 lung 91.3% | NCI-H322M lung 117% | HOP-62 NSCLC 76.2% | NCI-H460 lung 102% | HOP-92 NSCLC 96.4% | NCI-H522 lung 60.2% | A549/ATCC NSCLC 81.8% | 786-0 renal 104% | COLO 205 colon 114%

Cc1cccc(C)c1-c1cc(Cc2ccc(Cl)cc2)c(=O)[nH]n1
inactive: NCI-H23 lung 84.9% | NCI-H226 lung 97.3% | NCI-H322M lung 111% | HOP-62 NSCLC 99.4% | NCI-H460 lung 109% | HOP-92 NSCLC 78.6% | NCI-H522 lung 95.3% | A549/ATCC NSCLC 37% | 786-0 renal 104% | COLO 205 colon 108%

c1ccc(C2CC(c3cccc(Nc4ccncc4)c3)=NN2c2ccccc2)cc1 (configuration not stated)
active: NCI-H460 lung -41.9% | COLO 205 colon -58%
inactive: NCI-H23 lung 85.8% | NCI-H226 lung 96.1% | NCI-H322M lung 82.5% | HOP-62 NSCLC 71.1% | HOP-92 NSCLC 55.5% | NCI-H522 lung 89.1% | A549/ATCC NSCLC 50.9% | 786-0 renal 68.4%

CC(=O)O[C@]1(C(C)=O)CC[C@H]2[C@@H]3C=C(Cl)C4=CC(=O)CC[C@]4(C)[C@H]3CC[C@@]21C
inactive: NCI-H23 lung 114% | NCI-H226 lung 94.4% | NCI-H322M lung 106% | HOP-62 NSCLC 106% | NCI-H460 lung 105% | HOP-92 NSCLC 96.7% | NCI-H522 lung 72.2% | A549/ATCC NSCLC 91.5% | 786-0 renal 99.4% | COLO 205 colon 133%

C=C(C)[C@@H]1CC[C@]2(C(=O)NCCCN(CCC#N)CCC#N)CC[C@]3(C)[C@H](CC[C@@H]4[C@@]5(C)CCC(=O)C(C)(C)[C@@H]5CC[C@]43C)[C@@H]12
inactive: NCI-H23 lung 109% | NCI-H226 lung 102% | NCI-H322M lung 104% | HOP-62 NSCLC 105% | NCI-H460 lung 104% | HOP-92 NSCLC 82.4% | A549/ATCC NSCLC 91.2% | 786-0 renal 94.2% | COLO 205 colon 111%

COc1ccc(OC)c(/C=C/[C@H]2O[C@@H](C)[C@H](O)[C@@H]2O)c1
inactive: NCI-H23 lung 99.6% | NCI-H226 lung 96.1% | NCI-H322M lung 97.5% | HOP-62 NSCLC 106% | NCI-H460 lung 106% | HOP-92 NSCLC 94.7% | NCI-H522 lung 91.7% | A549/ATCC NSCLC 99.4% | COLO 205 colon 111%

COc1cc(NCC(O)CN(CC(C)C)CC(C)C)c2nc(C)ccc2c1 (configuration not stated)
inactive: NCI-H23 lung 85.6% | NCI-H226 lung 88.5% | NCI-H322M lung 107% | HOP-62 NSCLC 67.7% | NCI-H460 lung 96.5% | HOP-92 NSCLC 98.6% | A549/ATCC NSCLC 67.3% | 786-0 renal 90.7% | COLO 205 colon 66.3%

N#Cc1ccc(-c2ccc3c(c2)NC(=O)/C3=C\c2ccc[nH]2)cc1
inactive: NCI-H23 lung 36.4% | NCI-H226 lung 58.1% | NCI-H322M lung 70% | HOP-62 NSCLC 84.4% | NCI-H460 lung 76.2% | HOP-92 NSCLC 36.4% | NCI-H522 lung 81.8% | A549/ATCC NSCLC 104% | 786-0 renal 105% | COLO 205 colon 93.9%

Nc1nnc(C(=O)c2cnc3n(c2=O)CCCCC3)s1
inactive: NCI-H23 lung 96.7% | NCI-H226 lung 92.4% | NCI-H322M lung 103% | HOP-62 NSCLC 101% | NCI-H460 lung 108% | HOP-92 NSCLC 98.4% | NCI-H522 lung 98% | A549/ATCC NSCLC 102% | 786-0 renal 101% | COLO 205 colon 118%
